Screens from PubChem BioAssay.
MsrA inhibitor – bovine MsrA enzyme inhibitors, primary screen, biochemical, absorbance, HTS; Methionine sulfoxide reductase A (Bos taurus); purified bovine MsrA, absorbance read-out; inhibition, % at 15.5 µM; actives 0.75% (n = 360,000); AID 651718, 2012; in the data active = inhibition above about 4.5%;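 also: 0% = vehicle wells with enzyme and 100% = reference inhibitor wells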
bovine MsrA act – bovine MsrA enzyme activators, primary screen, biochemical, absorbance, HTS | Methionine sulfoxide reductase A (Bos taurus) | purified bovine MsrA, absorbance read-out | activation, % at 10.6 µM | actives 0.3% (n = 360,000); in the data active = activation above about 7.5%;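 also: 0% = vehicle and 100% = reference activator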
PG9 binder – binders of HIV-1 gp120 antibody PG9, primary screen, biochemical, TR-FRET. HIV-1 gp120 / PG9 antibody interaction. TR-FRET gp120-PG9 antibody binding. inhibition, % at 6.7 µM. actives 0.43% (n = 360,000). AID 624416, 2012; in the data active = inhibition above about 8.5%
rCAG RNA binder – binders of r(CAG) RNA repeats, primary screen, biochemical, fluorescence. r(CAG) RNA repeat, TO-PRO-1 dye displacement fluorescence. inhibition, % at 3 µM. actives 1.3% (n = 370,000). AID 651821, 2012;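 active = inhibition above the plate cutoff, the mean of all test compounds on that plate plus 3 SD, cut at about 35% in these data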;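 also: 0% = DMSO alone and 100% = 100 µM mitoxantrone as full dye displacement; higher means more dye released from RNA so lower well fluorescence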
HGIII-sPLA2 inh – human group III sPLA2 inhibitors, primary screen, biochemical, QFRET, BODIPY PC-A2 liposome substrate. Group 3 secretory phospholipase A2 (Homo sapiens), Q9NZ20. actives 0.56% (n = 370,000). inhibition, % at 12.2 µM. QFRET BODIPY PC-A2 liposome hydrolysis, fluorescence. AID 743126, 2013;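 active = inhibition above mean plus 3 SD of compounds lying within the high and low control bounds, cut at about 19% in these data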;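 also: 0% = median of test compound wells and 100% = no enzyme DMSO wells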
Target sequence (Q9NZ20 whole entry, looked up): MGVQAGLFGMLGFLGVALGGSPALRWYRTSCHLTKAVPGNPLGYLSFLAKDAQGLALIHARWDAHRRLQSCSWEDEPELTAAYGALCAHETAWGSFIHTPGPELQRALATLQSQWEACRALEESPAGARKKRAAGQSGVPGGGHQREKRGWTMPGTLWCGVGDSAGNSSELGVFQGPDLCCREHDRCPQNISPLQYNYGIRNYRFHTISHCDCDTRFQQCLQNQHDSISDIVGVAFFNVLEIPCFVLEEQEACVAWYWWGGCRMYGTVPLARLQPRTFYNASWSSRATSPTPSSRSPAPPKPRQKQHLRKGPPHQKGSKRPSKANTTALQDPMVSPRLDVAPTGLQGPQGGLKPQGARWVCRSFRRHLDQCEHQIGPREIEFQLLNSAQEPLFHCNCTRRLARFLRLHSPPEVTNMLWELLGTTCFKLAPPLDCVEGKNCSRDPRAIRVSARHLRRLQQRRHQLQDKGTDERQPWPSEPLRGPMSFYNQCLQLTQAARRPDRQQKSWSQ
rCAG bind conf – small molecules binding CAG repeat RNA – biochemical, fluorescence, confirmation. actives 70% (n = 4,300). r(CAG) RNA repeat, TO-PRO-1 dye displacement fluorescence. AID 652065, 2013. shares compounds with rCAG RNA binder. inhibition, % at 3 µM;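 active = inhibition above a per-plate cutoff, the mean inhibition of sample wells plus 3 SD, cut at about 35% in these data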;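 also: loss of TO-PRO-1 fluorescence as compound displaces dye from 1x1 AA loop RNA; 0% = DMSO only wells and 100% = 100 µM mitoxantrone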
DNA CAG counter – displacement of TO-PRO-1 from CAG DNA duplex, counter-screen for rCAG RNA repeat binder project, biochemical, fluorescence, TO-PRO-1 dye, d(CAG) DNA oligo; shares compounds with rCAG RNA binder; d(CAG) DNA oligo TO-PRO-1 dye displacement; inhibition, % at 3 µM; actives 94% (n = 4,300); AID 652068, 2013;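 active = inhibition above its plate's cutoff, the mean test-well inhibition plus 3 SD, cut at about 4.8% in these data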;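 also: 0% = DNA dye mix with DMSO and 100% = 100 µM mitoxantrone; hits displace the dye from DNA and so lower well fluorescence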
Active calls of the source: *; / = no result shown. Compounds with a hit are over-represented: about 3.2% of the library has one in this group of screens.

SMILES	MsrA inhibitor	bovine MsrA act	PG9 binder	rCAG RNA binder	HGIII-sPLA2 inh	rCAG bind conf	DNA CAG counter
CCOc1ccc(S(=O)(=O)N(C)CC(=O)NCc2ccco2)cc1	-1	-1	0	-1	-2	/	/
O=C(O)COc1ccccc1/C=N/NC(=O)CSc1nc2ccccc2n1Cc1ccc(Cl)cc1	0	0	-2	60*	-43	76*	35*
C#CCOCCOCCOCCNc1nc(N2CCN(C(=O)[C@H]([C@@H](C)CC)n3cc(CCC(=O)O)nn3)CC2)nc(N2CCN(C(=O)[C@H](C)n3cc(CCCN=C(N)N)nn3)CC2)n1	1	-2	1	0	8	/	/
COc1ccccc1NC(=O)CSc1sc2c(O)cc(=O)[nH]c2c1C#N	0	-4	0	52*	3	18	8.2*
CCCCCCCCN1C(=O)[C@@H](CC(=O)NCc2ccc(OC)c(OC)c2)C[C@@]2(C(=O)OC)C1=C[C@H](C(C)C)O[C@@H]2C1CC1	/	/	/	7	-18	/	/
CCn1c(C)cc(/C=C2\NC(=O)N(Cc3ccc(Cl)cc3)C2=O)c1C	2	-11	-5	10	1	/	/
O=C1C=CC2=C3c4cc(O)c(O)cc4CC3(O)COC2=C1O (stereo not given)	1	-16	-7	43*	-8	63*	34*
O=C(O)c1ccc(-c2nc(-c3ccccc3)c(-c3ccccc3)[nH]2)cc1	3	-4	0	36*	-18	36*	6.0*
O=C1CC(N2CCCC2)=NC(=O)N1c1ccc(Br)cc1	/	/	/	7	-2	/	/
Cc1cccc(NC(=S)NNC(=O)COc2ccc(Cl)cc2Cl)c1	-1	0	0	45*	-3	33	10*
COc1cc([N+](=O)[O-])ccc1NC(=S)NNC(=O)CCC(=O)Nc1ccccc1Cl	1	-3	-2	64*	6	49*	14*
Cc1ccc(S(=O)(=O)NC(=O)c2cc(C)n(-c3cc(S(=O)(=O)N4CCOCC4)ccc3N3CCCC3)c2C)cc1	0	-3	-2	36*	-17	49*	15*
COc1ccc(CNS(=O)(=O)/C=C/c2ccccc2CNC(=O)OC(C)(C)C)cc1	/	/	/	-2	-9	/	/
O=C(CSc1nc2ccccc2[nH]1)Nc1nc(-c2cccc(Br)c2)cs1	3	-7	-1	58*	19	43*	21*
COc1ccc(NS(=O)(=O)c2cccc(NC(=O)c3ccc(S(=O)(=O)N4CCCCCC4)cc3)c2)cc1	/	-3	/	/	/	/	/
COc1ccc(NCC(=O)Nc2cccc(S(=O)(=O)N3CCCC3)c2)cc1Cl	0	-2	-2	9	1	/	/
COc1ccc(S[C@]2(C(=O)N3CCOCC3)CC(=O)N(C(=O)C3CC3)[C@@H]2c2ccc(OC)cc2)cc1	/	/	/	4	-5	/	/
COc1ccc(OC)c(S(=O)(=O)n2c(CN3CCOCC3)nc3ccccc32)c1	/	/	/	5	1	/	/
CCN(CC)CCCNC(=O)CSc1nnc(-c2ccncc2)n1-c1ccc(OC)cc1	/	/	/	0	16	/	/
CCOc1ccc(S(=O)(=O)N(C(=O)c2ccco2)c2cc3sc(=O)oc3c3ccccc23)cc1	3	0	1	78*	17	48*	26*
CC(=O)c1cccc(NC(=S)NNC(=O)c2ccc(C)c([N+](=O)[O-])c2)c1	1	-10	-1	41*	15	38*	15*
O=S(=O)(Nc1ncccn1)c1ccc(NC(=S)N2CCN(Cc3ccc(F)cc3Cl)CC2)cc1	0	1	0	39*	-24	38*	11*
O=C(O)c1ccc(Cl)cc1NC(=O)C1CCN(S(=O)(=O)c2cccs2)CC1	-1	-3	-1	39*	-11	41*	10*
Cc1noc(C)c1C(=O)Nc1nnc(-c2ccccc2)s1	4	-6	0	3	3	/	/
Cc1c(NC(=O)C2CCCN(S(=O)(=O)c3cccc4ccccc34)C2)c(=O)n(-c2ccccc2)n1C (stereo not given)	/	/	/	4	-1	/	/
COc1ccc(S(=O)(=O)N2CCCC(C(=O)NCc3cccnc3)C2)cc1 (stereo not given)	-1	-5	-1	1	1	/	/
